Test results: article PMC5540273 (PLoS ONE, 2017)

Legend:
Conditions in all cases: concentration: 1 μM, replicates: in singlicate; n = 1
ULK3 = system: ULK3
VEGFR2 = system: T1, VEGFR2
T1 construct: gene KDR

VPS34 = system: T2, VPS34
T2 construct: gene PIK3C3

VRK2 = system: VRK2
WEE1 = system: WEE1
WEE2 = system: WEE2
WNK1 = system: WNK1
WNK2 = system: WNK2
WNK3 = system: WNK3
WNK4 = system: WNK4
YANK1 = system: T3, YANK1
T3 construct: gene STK32A

YANK2 = system: T4, YANK2
T4 construct: gene STK32B

YANK3 = system: T5, YANK3
T5 construct: gene STK32C

YES = system: T6, YES
T6 construct: gene YES1

YSK1 = system: T7, YSK1
T7 construct: gene STK25

YSK4 = system: T8, YSK4
T8 construct: gene MAP3K19

ZAK = system: ZAK
ZAP70 = system: ZAP70
p38-alpha = system: T9, p38-alpha
T9 construct: gene MAPK14

p38-beta = system: T10, p38-beta
T10 construct: gene MAPK11
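Note: KINOMEscan kinase panel screen.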

SMILES	%Inh (ULK3) [%]	%Inh (VEGFR2) [%]	%Inh (VPS34) [%]	%Inh (VRK2) [%]	%Inh (WEE1) [%]	%Inh (WEE2) [%]	%Inh (WNK1) [%]	%Inh (WNK2) [%]	%Inh (WNK3) [%]	%Inh (WNK4) [%]	%Inh (YANK1) [%]	%Inh (YANK2) [%]	%Inh (YANK3) [%]	%Inh (YES) [%]	%Inh (YSK1) [%]	%Inh (YSK4) [%]	%Inh (ZAK) [%]	%Inh (ZAP70) [%]	%Inh (p38-alpha) [%]	%Inh (p38-beta) [%]
COc1ccc(Nc2nccc(N3CCC(NS(=O)(=O)c4ccc(NC(C)=O)cc4)C3)n2)cc1 (stereo not drawn) [GSK1379729]	42	0	92.3	16	37	11	24	38	0	29	8	3	0	10	0	1	24	0	82	17
CCCC(=O)Nc1n[nH]c2ncc(-c3cccc4ccccc34)cc12 [SB-642057]	26	11	0	0	6	0	12	6	0	0	0	6	42	9	8	57	54	0	14	4
Nc1ncnc2c1ncn2-c1ccc(Cl)cc1 [AH2635]	2	0	0	15	0	11	0	0	34	32	0	0	0	0	0	27	0	0	32	0
COc1cc(OC)cc(-c2cc3cnc(N)nc3nc2NC(=O)NC(C)(C)C)c1	0	36	0	0	0	5	0	0	0	0	11	19	0	100	0	15	15	0	6	7
CCC(=O)c1c(-c2ccccc2)c2cc(Cl)ccc2c(=O)n1Cc1cc(S(C)(=O)=O)n(CC(N)=O)n1	8	0	0	0	4	0	0	0	0	0	0	0	0	0	0	0	0	0	0	8
Nc1ncnc2c1ncn2-c1cccc2ccccc12 [SKF-97184]	30	0	56	29	0	0	15	0	29	15	0	80	4	0	12	23	0	37	0	0
Cc1cc(Nc2nc(-c3cccc(C)n3)nc3ccccc23)ccn1 [GW872411]	0	0	0	40	1	2	0	0	0	0	0	0	0	0	0	0	0	0	20	0
CCn1c(-c2nonc2N)nc2ccccc21 [SB-693162/GW549034]	20	40	2	0	0	0	0	39	0	6	46	0	0	0	0	87	0	0	23	1
COc1ccc(CNC(=O)NC2CCN(c3ccnc(Nc4ccc(F)cc4)n3)C2)cc1 (stereo not drawn) [GSK1379706]	0	9	33	33	10	9	0	30	49	50	12	0	0	0	25	0	0	20	44	0
COc1ccc(-c2cc3c(C)nc(N)nc3n([C@H]3CC[C@H](O)CC3)c2=O)cn1	0	0	0	0	0	0	0	0	0	18	0	0	0	0	0	0	0	0	0	0
CCC(=O)c1c(-c2ccccc2)c2cc(Cl)ccc2c(=O)n1Cc1cc(S(C)(=O)=O)n(CC(F)F)n1	0	0	0	0	0	0	0	0	0	0	0	8	0	0	0	0	0	11	10	2
COc1cc(Nc2ccnc3ccc(C(F)(F)F)cc23)cc(OC)c1OC [GW577382]	14	0	0	27	11	14	8	13	27	0	4	16	44	13	1	0	12	0	30	25
Nc1nc(N)c2nc(-c3ccccc3)[nH]c2n1 [SKF-12778]	30	0	0	5	8	0	9	9	11	17	0	1	13	11	0	68	22	14	0	7
COc1cccc(-n2cnc3c(N)ncnc32)c1 [SKF-97416]	27	15	45	8	2	0	7	0	38	43	4	0	1	0	0	45	42	25	0	22
Nc1nccc2scc(-c3ccc4c(c3)CCN4C(=O)Cc3ccccc3)c12 [GSK2576924]	12	5	0	0	14	0	17	26	27	0	10	9	0	5	0	36	0	0	0	0
Cc1ccc(-c2ccc3c(ccc4sc5c(c43)NC[C@@H](C)N=C5N(C)C)n2)cn1	0	0	0	0	0	0	0	0	0	0	0	0	0	0	0	0	0	0	0	0
Cc1ccc(Oc2ccc(Nc3ncnc4cc[nH]c34)cc2C)cn1	22	15	20	0	0	0	0	0	10	0	5	22	11	3	0	14	5	0	5	28
OCCCNc1nccc(-c2c(-c3cccc(C(F)(F)F)c3)nn3cc(C(F)(F)F)ccc23)n1 [GW630813]	0	3	0	18	0	0	0	0	33	85	0	0	0	0	1	2	0	0	99.4	30
COc1cccc(C2=C(Nc3cccc(C(=O)O)c3)C(=O)NC2=O)c1 [SB-390770]	9	11	34	16	0	7	3	18	5	0	12	0	16	8	0	14	41	7	0	11
Cc1nc(N(C)[C@H]2CN(C(=O)CC#N)CC[C@H]2C)c2cc[nH]c2n1	0	0	0	0	0	13	0	0	0	0	0	0	6	18	0	0	0	0	0	1
Cl.c1ccc(Cn2cnc3cc(Nc4ncnc5ccccc45)ccc32)cc1 [GW272142]	5	0	0	0	4	12	2	21	35	44	0	0	18	7	0	29	0	21	0	0
